Reference: PubChem BioAssay AID1159580 (chemical genetic matrix, 2015)
“And” between values parts separate entries of the source, which are not always exact repeats. Identical values can stand only once. Screen size: about 5,500 compounds; about 2,000 (36%) were called active. About 18% were inconclusive and are not listed. No stated cut-off is given here; in the data, active means normalized growth mostly below about 0.91 (no sharp cut-off); inconclusive means no clear call, values can overlap the other calls; inactive means mostly above about 0.92. The list shows a part of the results.

Experiment: chemical genetic growth profiling, strain panel (AID 1159580);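 further: tested at 20 µM; growth read once vehicle control cultures reached saturation at 30 °C; 1 = growth at the plate median or of vehicle wells; lower values mean less growth of the strain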
Details: S. cerevisiae deletion strains, growth OD

Measured: normalized growth

C[C@@H]1CC[C@@]2(OC1)OC1CC3C4CC=C5C[C@@H](O)CC[C@]5(C)C4CC[C@]3(C)C1[C@@H]2C (some centres not stated)
inactive: locus YAL021C, strain ccr4, active compounds read low 1.02 | locus YAL026C, strain drs2, active compounds read low 1.01 | locus YAL030W, strain snc1, active compounds read low 0.996 | locus YBL061C, strain skt5, active compounds read low 0.996 | locus YBR009C, strain hhf1, active compounds read low 1.01 | locus YBR021W, strain FUR4, active compounds read low 1.06 | locus YBR023C, strain chs3, active compounds read low 1 | locus YBR171W, strain sec66, active compounds read low 1 | locus YBR229C, strain ROT2, active compounds read low 1 | locus YBR231C, strain swc5, active compounds read low 0.996 | locus YBR279W, strain paf1, active compounds read low 1 | locus YCL011C, strain gbp2, active compounds read low 1.01 | locus YCL016C, strain dcc1, active compounds read low 0.996 | locus YCL029C, strain bik1, active compounds read low 0.965 | locus YCL061C, strain MRC1, active compounds read low 0.999 | locus YCL069W, strain vba3, active compounds read low 0.995 | locus YCR088W, strain abp1, active compounds read low 1 | locus YDL005C, strain med2, active compounds read low 1 | locus YDL035C, strain GPR1, active compounds read low 1.02 | locus YDL040C, strain nat1, active compounds read low 1 | locus YDL074C, strain BRE1, active compounds read low 1.02 | locus YDL101C, strain DUN1, active compounds read low 0.99 | locus YDL134C, strain PPH21, active compounds read low 0.977 | locus YDL185W, strain tfp1, active compounds read low 0.959 | locus YDL192W, strain arf1, active compounds read low 0.981 | locus YDR001C, strain nth1, active compounds read low 1 | locus YDR069C, strain doa4, active compounds read low 1.01 | locus YDR101C, strain arx1, active compounds read low 0.997 | locus YDR137W, strain rgp1, active compounds read low 0.991 | locus YDR150W, strain NUM1, active compounds read low 0.995 | locus YDR159W, strain sac3, active compounds read low 0.997 | locus YDR162C, strain NBP2, active compounds read low 1.01 | locus YDR195W, strain ref2 0.991 | locus YDR297W, strain sur2, active compounds read low 1.01 | locus YDR318W, strain mcm21, active compounds read low 0.972 | locus YDR334W, strain swr1, active compounds read low 1.01 | locus YDR335W, strain msn5, active compounds read low 1 | locus YDR388W, active compounds read low 0.976 | locus YDR392W, strain spt3, active compounds read low 0.985 | locus YDR502C, strain sam2, active compounds read low 0.986 | locus YEL003W, strain gim4, active compounds read low 1 | locus YEL037C, strain rad23, active compounds read low 0.994 | locus YEL061C, strain CIN8 (second series), active compounds read low 1.01 | locus YER015W, strain faa2, active compounds read low 0.979 | locus YER016W, strain bim1, active compounds read low 0.993 | locus YER110C, active compounds read low 0.969 | locus YER111C, strain swi4, active compounds read low 1.01 | locus YER155C, strain BEM2 (second series), active compounds read low 1.02 | locus YER155C, strain BEM2, active compounds read low 1 | locus YER167W, strain BCK2, active compounds read low 1.01 | locus YFR010W, strain ubp6, active compounds read low 1.01 | locus YGL078C, strain dbp3, active compounds read low 0.973 | locus YGL086W, strain mad1, active compounds read low 0.997 | locus YGL167C, strain pmr1, active compounds read low 0.994 | locus YGL173C, strain kem1, active compounds read low 1.01 | locus YGL227W, strain vid30, active compounds read low 0.978 | locus YGL240W, strain doc1, active compounds read low 0.985 | locus YGL248W, strain PDE1, active compounds read low 1.01 | locus YGL253W, strain hxk2, active compounds read low 1.01 | locus YGR078C, strain PAC10, active compounds read low 0.982 | locus YGR135W, strain pre9, active compounds read low 0.951 | locus YGR252W, strain gcn5, active compounds read low 0.989 | locus YHR013C, strain ard1, active compounds read low 0.986 | locus YHR027C, strain rpn1, active compounds read low 0.986 | locus YHR030C, strain SLT2, active compounds read low 0.994 and 0.991 | locus YHR079C, strain IRE1 (second series), active compounds read low 0.979 | locus YHR079C, strain IRE1, active compounds read low 0.979 | locus YHR094C, strain hxt1, active compounds read low 0.985 | locus YHR129C, strain ARP1, active compounds read low 0.993 | locus YHR142W, strain chs7, active compounds read low 1.01 | locus YHR200W, strain rpn10, active compounds read low 0.999 | locus YIL066C, strain RNR3, active compounds read low 1.01 | locus YIL073C, strain SPO22, active compounds read low 0.882 | locus YIL125W, strain kgd1, active compounds read low 0.985 | locus YIR030C, strain dcg1, active compounds read low 0.96 | locus YJL092W, strain hpr5, active compounds read low 1 | locus YJL095W, strain BCK1 (second series), active compounds read low 0.995 | locus YJL095W, strain BCK1, active compounds read low 0.989 and 0.99 | locus YJL115W, strain asf1, active compounds read low 0.997 | locus YJL129C, strain trk1, active compounds read low 0.97 | locus YJL134W, strain LCB3, active compounds read low 1 | locus YJL154C, strain vps35, active compounds read low 0.998 | locus YJL164C, strain tpk1, active compounds read low 1 | locus YJL166W, strain qcr8, active compounds read low 1.01 | locus YJL168C, strain set2, active compounds read low 0.977 | locus YJL187C, strain SWE1 (second series), active compounds read low 0.988 | locus YJL187C, strain SWE1, active compounds read low 1.02 | locus YJR043C, strain POL32, active compounds read low 1.04 | locus YJR066W, strain TOR1, active compounds read low 0.95 | locus YKL009W, strain mrt4, active compounds read low 0.986 | locus YKL068W, active compounds read low 0.984 | locus YKL085W, strain MDH1 (second series), active compounds read low 0.998 | locus YKL085W, strain MDH1, active compounds read low 0.998 | locus YKL160W, strain elf1, active compounds read low 0.987 | locus YKR001C, strain vps1, active compounds read low 0.985 | locus YKR026C, strain gcn3, active compounds read low 1 | locus YKR091W, strain srl3, active compounds read low 0.996 | locus YLL001W, strain dnm1, active compounds read low 0.997 | locus YLL026W, active compounds read low 1 | locus YLL041C, strain sdh2, active compounds read low 1 | locus YLR027C, strain aat2, active compounds read low 0.993 | locus YLR039C, strain RIC1, active compounds read low 1.05 | locus YLR058C, strain SHM2, active compounds read low 1 | locus YLR102C, strain apc9, active compounds read low 0.986 | locus YLR113W, strain HOG1, active compounds read low 0.964 | locus YLR221C, strain rsa3, active compounds read low 0.989 | locus YLR258W, strain gsy2, active compounds read low 0.995 | locus YLR262C, strain YPT6 (second series), active compounds read low 0.994 | locus YLR262C, strain YPT6, active compounds read low 1.1 | locus YLR268W, strain sec22, active compounds read low 1.01 | locus YLR320W, strain mms22, active compounds read low 0.995 | locus YLR342W, strain FKS1, active compounds read low 0.996 | locus YLR357W, strain rsc2, active compounds read low 1.04 | locus YLR370C, strain arc18, active compounds read low 1 | locus YLR371W, strain rom2, active compounds read low 0.964 | locus YLR384C, strain iki3, active compounds read low 1 | locus YLR418C, strain cdc73, active compounds read low 0.992 | locus YML016C, strain PPZ1, active compounds read low 1.01 | locus YML032C, strain rad52, active compounds read low 0.971 | locus YML120C, strain ndi1, active compounds read low 1 | locus YML124C, strain tub3, active compounds read low 0.978 | locus YMR058W, strain fet3, active compounds read low 1 | locus YMR078C, strain ctf18, active compounds read low 0.951 | locus YMR125W, strain sto1, active compounds read low 0.995 | locus YMR129W, active compounds read low 0.996 | locus YMR205C, strain PFK2, active compounds read low 0.995 | locus YMR223W, strain ubp8, active compounds read low 0.963 | locus YMR231W, strain pep5, active compounds read low 1.02 | locus YMR263W, strain SAP30, active compounds read low 0.988 | locus YMR307W, strain GAS1, active compounds read low 1.24 | locus YNL067W, strain RPL9B, active compounds read low 0.973 | locus YNL071W, strain lat1, active compounds read low 1.01 | locus YNL153C, strain GIM3, active compounds read low 0.99 | locus YNL183C, strain NPR1, active compounds read low 0.964 | locus YNL209W, strain ssb2, active compounds read low 0.997 | locus YNL233W, strain BNI4, active compounds read low 1.01 | locus YNL248C, strain rpa49, active compounds read low 0.999 | locus YNL250W, strain rad50, active compounds read low 0.954 | locus YNL271C, strain bni1, active compounds read low 0.986 | locus YNL298W, strain CLA4, active compounds read low 0.977 | locus YNL307C, strain MCK1, active compounds read low 0.992 | locus YNL322C, strain KRE1 (second series), active compounds read low 0.997 | locus YNR049C, strain mso1, active compounds read low 1 | locus YNR052C, strain pop2, active compounds read low 0.968 | locus YOL012C, strain htz1 1.17 | locus YOL147C, strain pex11, active compounds read low 0.979 | locus YOR001W, strain rrp6, active compounds read low 0.982 | locus YOR061W, strain CKA2, active compounds read low 1.01 | locus YOR069W, strain VPS5, active compounds read low 0.996 | locus YOR070C, strain gyp1, active compounds read low 0.985 | locus YOR080W, strain dia2, active compounds read low 0.999 | locus YOR083W, strain WHI5, active compounds read low 0.983 | locus YOR106W, strain vam3, active compounds read low 0.994 | locus YOR136W, strain idh2, active compounds read low 0.989 | locus YOR144C, strain elg1, active compounds read low 0.99 | locus YOR184W, strain ser1, active compounds read low 1.03 | locus YOR231W, strain MKK1, active compounds read low 0.988 | locus YOR265W, strain rbl2, active compounds read low 1.01 | locus YOR270C, strain vph1, active compounds read low 0.999 | locus YOR290C, strain snf2, active compounds read low 0.949 | locus YOR316C, strain cot1, active compounds read low 0.974 | locus YPL051W, strain arl3, active compounds read low 0.999 | locus YPL055C, strain LGE1, active compounds read low 1.03 | locus YPL078C, strain atp4, active compounds read low 1.01 | locus YPL106C, strain sse1, active compounds read low 1.02 | locus YPL240C, strain hsp82, active compounds read low 0.986 | locus YPL256C, strain CLN2, active compounds read low 0.974 | locus YPR119W, strain clb2, active compounds read low 0.967 | locus YPR141C, strain kar3, active compounds read low 0.951 | locus YPR163C, strain tif3, active compounds read low 0.969 | locus YPR167C, strain met16, active compounds read low 0.983 | strain wtn01, active compounds read low 1.01
